# About 1,500 (3.8%) of roughly 39,000 compounds were called active. The sample holds actives, similar compounds and a random draw of the others, so the mix is not that of the screen.
# Test system: HSkMC (human skeletal muscle cells)
# Assay: cytotoxicity call (relative viability < 0.9)
# Settings: 10 µM
row,SMILES,cytotoxicity call
1,C[C@H]1CN([C@@H](C)CO)C(=O)c2cccc(NC(=O)Nc3ccc(C(F)(F)F)cc3)c2O[C@@H]1CN(C)Cc1ccccc1,active
2,CC1(C)C(=O)C=CC2(C)C1CC(=O)C1(C)C2CCC2(C)C(c3ccoc3)OC(=O)C3OC321 (centres undefined),inactive
3,C[C@H](CO)N1C[C@H](C)[C@@H](CN(C)Cc2ccc(Cl)c(Cl)c2)Oc2c(NC(=O)Nc3ccccc3)cccc2C1=O,active
4,C=CCNC(=O)[C@H]1[C@@H]2C(=O)O[C@@H](c3ccccc3)[C@@H](c3ccccc3)N2[C@@H](c2ccc(O)cc2)[C@]12C(=O)Nc1ccc(C#CC3=CCCCC3)cc12,inactive
5,C[C@@H]1CCCCO[C@@H](CN(C)CC2CCCCC2)[C@H](C)CN([C@H](C)CO)C(=O)c2cc(NC(=O)CCC(F)(F)F)ccc2O1,inactive
6,C[C@H]1CN([C@@H](C)CO)C(=O)Cc2cc(NC(=O)Nc3ccc(C(F)(F)F)cc3)ccc2O[C@@H]1CN(C)Cc1ccncc1,inactive
7,CO[C@@H]1CN(C)C(=O)c2cc(NC(=O)CC(F)(F)F)ccc2OC[C@H](C)N(S(=O)(=O)c2cn(C)cn2)C[C@H]1C,inactive
8,Cc1noc(C)c1NC(=O)N(C)C[C@H]1Oc2ccc(NC(=O)CCCN(C)C)cc2C(=O)N([C@@H](C)CO)C[C@H]1C,inactive
9,CCOC(=O)N(C)C[C@H]1OCc2cn(nn2)CCCC(=O)N([C@@H](C)CO)C[C@@H]1C,inactive
10,CN(C)CC#Cc1ccc([C@H]2[C@@H](CO)N3CCCCN(C(=O)CN(C)C)C[C@H]23)cc1,inactive
11,O=C1CSC(/N=C/c2ccccc2O)=NN1,active
12,O=C(C[C@@H]1CC[C@@H]2[C@H](COC[C@@H](O)CN2S(=O)(=O)c2ccccc2)O1)N[C@@H]1CCN(Cc2ccccc2)C1,inactive
13,C[C@H](CO)N1C[C@H](C)[C@H](CN(C)C(=O)c2ccc3c(c2)OCO3)Oc2ncc(C#CCN(C)C)cc2C1=O,inactive
14,Cc1ccc(S(=O)(=O)Nc2ccc3c(c2)C(=O)N([C@@H](C)CO)C[C@H](C)[C@@H](CN(C)S(=O)(=O)c2ccc(F)cc2)OCCCC[C@@H](C)O3)cc1,inactive
15,O=C(CN1CCOCC1)NCC[C@@H]1CC[C@@H](NC(=O)c2ccccc2F)[C@H](CO)O1,inactive
16,C[C@H](CO)N1C[C@H](C)[C@H](CN(C)Cc2ccc(-c3ccccc3)cc2)Oc2ccc(NC(=O)Cc3cn(C)c4ccccc34)cc2C1=O,active
17,C[C@@H]1CN([C@@H](C)CO)C(=O)c2cc(NC(=O)C3CC3)ccc2O[C@@H]1CN(C)C(=O)NC1CCCCC1,inactive
18,CN(C)C(=O)C[C@H]1CC[C@@H]2[C@@H](COc3ccc(NS(=O)(=O)c4cccc(F)c4)cc3C(=O)N2C)O1,inactive
19,CC(C)NC(=O)Nc1ccc2c(c1)CC(=O)N([C@H](C)CO)C[C@H](C)[C@@H](CN(C)S(=O)(=O)c1ccc(Cl)cc1)O2,inactive
20,CCc1nc2ccc(C(=O)NC3CCN(Cc4ccccc4)CC3)cn2c1N(C)CCN1CCOCC1,inactive
21,CN(C)CC(=O)N1[C@@H]2Cn3c(ccc(C4=CCCC4)c3=O)[C@H]1[C@@H](C(=O)NCC1CC1)[C@@H]2CO,inactive
22,C[C@H]1CN([C@@H](C)CO)S(=O)(=O)c2ccc(C#CC3(O)CCCC3)cc2O[C@@H]1CN(C)C(=O)Nc1cccc(F)c1,active

row,SMILES,cytotoxicity call
1,C[C@@H]1CN([C@@H](C)CO)C(=O)c2cc(NC(=O)Nc3ccccc3)ccc2O[C@H]1CN(C)S(C)(=O)=O,inactive
2,C[C@@H]1CCCCO[C@H](CN(C)Cc2ccccc2)[C@H](C)CN([C@@H](C)CO)C(=O)c2cc(NC(=O)Nc3cccc4ccccc34)ccc2O1,active
3,C[C@H]1CN(C(=O)N(C)C)CCN1C(=O)N(C)C,inactive
4,COc1cc2c(NC3CCN(C)CC3)nc(N3CCCN(C)CC3)nc2cc1OCCOCCN(C)C,inactive
5,C[C@@H]1CN([C@@H](C)CO)S(=O)(=O)c2ccc(/C=C/c3ccccc3)cc2O[C@@H]1CN(C)C(=O)Nc1cc(F)ccc1F,inactive
6,NCc1nncn1-c1ccccc1,inactive
7,COc1ccc(S(=O)(=O)Nc2ccc3c(c2)CC(=O)N([C@H](C)CO)C[C@H](C)[C@@H](CN(C)S(=O)(=O)c2ccccc2)O3)cc1,inactive
8,C[C@@H]1CCCCO[C@H](CN(C)CC2CCCCC2)[C@H](C)CN([C@@H](C)CO)C(=O)c2cc(NC(=O)Nc3ccccc3)ccc2O1,inactive
9,CC(C)NC(=O)N(C)C[C@@H]1OCCCC[C@@H](C)Oc2ccc(NC(=O)CCCCCC(=O)Nc3ccccc3N)cc2C(=O)N([C@H](C)CO)C[C@H]1C,inactive
10,COC[C@@H](C)NC(=O)C1CN(C(C)=O)C1,inactive
11,C[C@@H]1CN([C@H](C)CO)C(=O)c2cc(N(C)C)ccc2O[C@@H](C)CCCCO[C@H]1CN(C)C(=O)Nc1ccc(C(F)(F)F)cc1,inactive
12,C=CC[C@@H](CC(=O)N[C@H](CO)Cc1ccccc1)C(=O)NCCOC(=O)[C@H](CC=C)CC(=O)OC(C)(C)C,inactive
13,C[C@H]1CN([C@@H](C)CO)C(=O)c2cccc(NC(=O)Nc3ccc(F)cc3)c2O[C@H]1CN(C)Cc1ccc(Cl)c(Cl)c1,inactive
14,C[C@@H]1CCCCO[C@@H](CN(C)Cc2ccc(C(F)(F)F)cc2)[C@H](C)CN([C@H](C)CO)C(=O)c2cc(NC(=O)c3ccncc3)ccc2O1,inactive
15,COc1ccccc1S(=O)(=O)N1C[C@H](O)COC[C@H]2O[C@@H](CC(=O)O)CC[C@@H]21,inactive
16,COc1cccc2c1C(=O)c1c(O)c3c(c(O)c1C2=O)C[C@@](O)(C(=O)CO)C[C@@H]3O[C@H]1C[C@H](N)[C@H](O)[C@H](C)O1,active
17,C[C@H]1CN([C@@H](C)CO)C(=O)Cc2cc(NC(=O)Nc3ccc4c(c3)OCO4)ccc2O[C@@H]1CN(C)Cc1ccc(Oc2ccccc2)cc1,inactive
18,COc1ccc(CNC(=S)NCCO)cc1,inactive
19,C[C@H]1CN([C@@H](C)CO)C(=O)c2cc(NC(=O)Nc3ccccc3)ccc2O[C@H]1CN(C)Cc1ccc(Oc2ccccc2)cc1,inactive
20,C[C@@H]1CN([C@@H](C)CO)C(=O)Cc2cc(NS(=O)(=O)c3ccc(F)cc3)ccc2O[C@@H]1CN(C)Cc1ccc(-c2ccccc2)cc1,active
21,C[C@@H](NC(=O)C[C@H]1C=C[C@H](NC(=O)CN2CCOCC2)[C@H](CO)O1)c1ccccc1,inactive
22,COc1ccc(CCN2C(=O)[C@@]3(c4ccc([N+](=O)[O-])cc4)CC(=O)N(CC45CC6CC(CC(C6)C4)C5)[C@@H]3c3ccc(CO)cc32)cc1,inactive

row,SMILES,cytotoxicity call
1,COc1ccc(NC(=O)Nc2cccc3c2O[C@@H](CN(C)Cc2ccc(C(F)(F)F)cc2)[C@H](C)CN([C@H](C)CO)C3=O)cc1,inactive
2,NC(=O)C1N=CN([C@@H]2O[C@H](CO)[C@@H](O)[C@H]2O)C1=O (some centres undefined),inactive
3,Cc1ccc(S(=O)(=O)Nc2ccc3c(c2)C(=O)N([C@@H](C)CO)C[C@H](C)[C@@H](CN(C)C(=O)Nc2ccc(F)cc2)OCCCC[C@@H](C)O3)cc1,inactive
4,C[C@@H]1CCCCO[C@H](CN(C)Cc2ccncc2)[C@@H](C)CN([C@H](C)CO)C(=O)c2cc(NC(=O)NC3CCCCC3)ccc2O1,inactive
5,Cc1noc(C)c1NC(=O)Nc1ccc2c(c1)C(=O)N([C@H](C)CO)C[C@H](C)[C@H](CN(C)Cc1ccc(Oc3ccccc3)cc1)O2,inactive
6,COc1cccc(NC(=O)N(C)C[C@H]2Oc3cc(C#Cc4ccncc4)ccc3S(=O)(=O)N([C@@H](C)CO)C[C@@H]2C)c1,active
7,CN(C)CC[C@H](CSc1ccccc1)Nc1ccc(S(=O)(=O)NC(=O)c2ccc(N3CCN(Cc4ccccc4-c4ccc(Cl)cc4)CC3)cc2)cc1[N+](=O)[O-],inactive
8,C[C@H](CO)N1C[C@H](C)[C@@H](CN(C)C(=O)Nc2ccc(C(F)(F)F)cc2)Oc2c(NS(=O)(=O)c3ccc(Cl)cc3)cccc2C1=O,inactive
9,Cc1noc(C)c1S(=O)(=O)N(C)C[C@H]1Oc2ccc(NC(=O)Cn3cnnn3)cc2CC(=O)N([C@@H](C)CO)C[C@@H]1C,inactive
10,C[C@@H]1CN([C@@H](C)CO)C(=O)Cc2cc(NS(=O)(=O)c3ccc(F)cc3)ccc2O[C@@H]1CN(C)Cc1ccc(Oc2ccccc2)cc1,active
11,C[C@@H]1CN([C@H](C)CO)C(=O)Cc2cc(NC(=O)Nc3ccc(C(F)(F)F)cc3)ccc2O[C@@H]1CN(C)CC1CCCCC1,active
12,COc1ccc(CN(C)C[C@H]2OCCCC[C@@H](C)Oc3ccc(NS(=O)(=O)c4ccc(OC)cc4)cc3C(=O)N([C@@H](C)CO)C[C@@H]2C)cc1,inactive
13,C[C@H](CO)N1C[C@H](C)[C@H](CN(C)C(=O)Cc2cccnc2)Oc2ncc(C#Cc3ccccc3F)cc2C1=O,inactive
14,C[C@@H]1CN([C@@H](C)CO)C(=O)c2cc(NC(=O)CCCCCC(=O)Nc3ccccc3N)ccc2O[C@@H]1CN(C)Cc1ccc(-c2ccccc2)cc1,inactive
15,COC(=O)C[C@H]1CC[C@@H]2[C@H](COC[C@H](O)CN2S(=O)(=O)c2ccc(F)cc2)O1,inactive
16,CC[C@H]1CN(C)N1C(=O)[C@@H]1CCCO1,inactive
17,C[C@@H]1CCCCO[C@@H](CN(C)Cc2ccc(Cl)c(Cl)c2)[C@@H](C)CN([C@@H](C)CO)C(=O)c2cc(NS(=O)(=O)c3cn(C)cn3)ccc2O1,inactive
18,C[C@@H]1CCCCO[C@@H](CN(C)C(=O)Nc2ccc3c(c2)OCO3)[C@@H](C)CN([C@@H](C)CO)C(=O)c2cc(NC(=O)NC3CCCCC3)ccc2O1,inactive
19,C[C@@H]1CCCCO[C@@H](CN(C)C(=O)NC2CCCCC2)[C@@H](C)CN([C@H](C)CO)C(=O)c2cc(NC(=O)CCCCCC(=O)Nc3ccccc3N)ccc2O1,inactive
20,C[C@H]1CN([C@@H](C)CO)C(=O)Cc2cc(NC(=O)Nc3ccc(F)cc3)ccc2O[C@@H]1CN(C)Cc1ccc(-c2ccccc2)cc1,inactive

# — the antibiotic and cytotoxicity screens of Wong et al. (2023)
